Test results from ChEMBL document CHEMBL4513216, “Probing the Open Global Health Chemical Diversity Library for Multistage-Active Starting Points for Next-Generation Antimalarials” (ACS Infect Dis, 2020).
Hit rate of the full screen: of about 69,000 compounds, about 8,600 (12%) showed an effect of 50% or more. Only a selection was taken, and strong results are over-represented in it overall.

Test system: Plasmodium berghei
Experiment: Screen against P. berghei liver stage (PbLuc), transformed with Luciferase, at 10uM
Type: functional, HepG2
Settings: tested at 10 uM

Compound	INHIBITION
Cc1cc(C)nc(N2CCC(OCCN3CCCCC3)C2)n1 (stereo not drawn)	58.2%
CCN(CC)CCNc1ncc(-c2cc(C)no2)c(-c2ccoc2C)n1	33.5%
CN(C)c1nc2c(c(N(C)Cc3n[nH]c4c3CCCCC4)n1)CCNC2	26.8%
CNC(=O)C(C)(C)NC(=O)c1cc(COc2ccccc2OC)[nH]n1	63.7%
Cc1cc(C[C@@H]2COC[C@H]2NCc2ccc(C)c(C)c2)on1	1.5%
c1cnnc(N2CCCC2CNCc2nc(-c3ccco3)no2)c1 (stereo not drawn)	30.42%
Cn1nccc1C(=O)N1CCOC(Cc2cccnc2)C1 (stereo not drawn)	39.2%
CCc1ccccc1NCc1nc2[nH]c(C)c(C)c(=O)n2n1	52.5%
CC1CCCN(CCNC(=O)c2ccn(-c3ccc(F)cc3)n2)C1 (stereo not drawn)	3.15%
O=C(CN1CCC(Nc2ncccn2)CC1)Nc1ccccc1	66.1%
NC(=O)CCCNC(=O)Cc1csc(Cc2ccccn2)n1	46.6%
Cc1nc(CN2CCN(c3cc(CCN)ncn3)CC2)cs1	17.2%
c1cc(-c2cnc(C3CCNCC3)cn2)n[nH]1	38.7%
CCN1C[C@@H]2CN(C(=O)NCc3ccccc3)CCC[C@]2(C(=O)O)C1	31.4%
Cn1ncc(C(=O)O)c1C(=O)Nc1nc2ccccc2s1	45.4%
COc1ccc(F)cc1C(=O)N1C[C@@H]2CC[C@H]1CN(c1ncccn1)C2	10.7%
O=C(c1cnco1)N1C[C@@H](O)[C@H](Oc2cccc(F)c2)C1	5.11%
O=C(NCc1ccco1)Nc1cccc(S(=O)(=O)C(F)F)c1	42.4%
CSC(C)(C)CNC(=O)NCc1cccc(-n2cncn2)c1	-17.9%
COC1COC2(CCN(C(=O)c3cnc(C)cn3)CC2)C1 (stereo not drawn)	-21.7%
CNc1ncc(C(=O)N[C@H]2CN(CCCSC)C[C@@H]2C2CC2)cn1	1.71%
COc1cc(N2CCC[C@]3(C(=O)O)CN(C(C)C)C[C@@H]3C2)ncn1	26.5%
O=C(NCCc1ccccn1)c1n[nH]c2c1CCC2	-15.9%
CCOCC(=O)N1CCC2(CC1)CC(c1ccccc1)CO2 (stereo not drawn)	38.5%
CC(C)c1nc(-c2cc(C(=O)N3CCN(C)CC3)c3ccccn23)cs1	10.5%
C[C@H](c1ccc(F)cc1)n1c(C2CCC2)n[nH]c1=O	-6.59%

Compound	INHIBITION
CC(C)N[C@@H]1CO[C@H](CNC(=O)c2ccccc2)[C@H]1O	-6.23%
N#Cc1c2n(c3c(N)ncnc13)CCCCC2	44.4%
Cc1cc(C)n(-c2nc(C(=O)NCCS(=O)(=O)N3CCCCC3)cs2)n1	0.696%
CCC(=O)c1cccc(S(=O)(=O)NC(C)C#N)c1 (stereo not drawn)	54.4%
CC(C)[C@H](NS(C)(=O)=O)C(=O)NCc1cc(-c2ccccc2)nn1C	20.4%
N#Cc1ncn(CCC(=O)Nc2cc(Cl)ccc2Cl)n1	-22.1%
Cc1nn(C)c2ncc(CN3CCCCCC3)cc12	44.9%
c1cnc(NCC2Cn3nnc(-c4ccsc4)c3CO2)nc1 (stereo not drawn)	45.1%
COCC1CN(Cc2sccc2C)Cc2nnn(CC3CC3)c21 (stereo not drawn)	-42.9%
CS(=O)(=O)c1ccc(CNC(=O)N2CCC(C(N)=O)CC2)cc1	-60.8%
C[C@@H]1C[C@H]2CN(S(=O)(=O)c3ccc(F)cc3)C[C@H]2O1	24.8%
CCOCCN1CCN(Cc2nc(CC(C)C)no2)CC1	53.575%
Cc1nc(CN(C)C(=O)c2cc(C)sc2NC(=O)C(C)(C)C)no1	18%
O=c1c(Cc2ccc(Cl)cc2Cl)c(O)ccn1CC1CC1	86.6%
COCc1nc(N(C)C)ncc1C(=O)NC(C)C	-1.58%
CCCn1cc(NC(=O)c2cccc3cccnc23)ccc1=O	-1.04%
OCC1CCCCN1CCCNCc1cc(O)c2cc(F)ccc2n1 (stereo not drawn)	25.7%
Cc1cc(C(F)(F)F)nc(CCNc2nc(C)nc3c2cnn3C)n1	15.3%
Cc1nc(CSCCC(=O)NCCNC(=O)OC(C)(C)C)cs1	-30.7%
Cc1cccc(CN2CCn3c(C(=O)N(C)C)cnc3C2)c1	50.9%
CCNc1cc2c(nn1)CCN(C(=O)CCc1c(C)noc1Cl)C2	0.411%
Cc1cc(CN2C[C@@H]3CN(C(=O)c4ccco4)CCO[C@@H]3C2)no1	12%
CCN(CC)c1ccc(CNS(=O)(=O)C2CCOCC2)cc1F	62.9%
O=c1[nH][nH]cc1-c1ccnc(NCCc2cccnc2)n1	59%
COc1cccc(CN2CCc3nc(C(N)=O)sc3CC2)c1	2.41%
Cn1cc(CN2C[C@H]3CCC[C@@H](CNc4ncccn4)[C@H]3C2)cn1	31.2%

Compound	INHIBITION
N#CCCN(Cc1ccco1)C(=O)C1CCCc2ccccc21 (stereo not drawn)	24.2%
CN(CCc1ccccc1)Cc1cc(C(=O)N2CCSCC2)no1	40.5%
Cc1nc(CN2CCCN(C(=O)c3cnccn3)CC2)cs1	-16.4%
Cc1cc(Br)cnc1NCCN1CCC(N(C)C)CC1	64%
c1cn2c(n1)CN(Cc1ccsc1)CC(Cn1cncn1)C2 (stereo not drawn)	49.7%
CCN(CC1CN(Cc2ncc[nH]2)CCO1)c1cccnn1 (stereo not drawn)	11.1%
CCc1nc(C)c(-c2nccn2CC2CCCCO2)[nH]1 (stereo not drawn)	-10.2%
Cc1ccn(CC(=O)Nc2cc(-c3ccncc3)[nH]n2)n1	39.6%
CCc1noc(CN2CCN(C(=O)C3CC3)CC2)n1	54.4%
CN(C)CC1CN(Cc2coc(-c3cccs3)n2)CCO1 (stereo not drawn)	32.8%
Cc1nn(CC(=O)NCc2cc3n(n2)CCCN(CC(C)C)C3)cc1Cl	58.7%
Cc1nc(CNCC(C)c2nc3ccccc3o2)cs1 (stereo not drawn)	20%
CC(C)c1cc(NC(=O)CNC2CCc3ncnn3C2)on1 (stereo not drawn)	65.3%
Cc1cn(-c2ccccc2)nc1NS(=O)(=O)c1ccc(C(=O)O)cc1	20.9%
CNCCNc1nccc(-c2cn(C)nc2C)n1	19.4%
CCS(=O)(=O)N1Cc2[nH]nc(COCc3cccnc3)c2C1	58.3%
Cc1nc[nH]c1-c1nccn1CCN1CCOC1=O	55.5%
COCC1CN(c2ncc(F)cn2)Cc2cnn(C)c21 (stereo not drawn)	19.6%
CCC(C)CN1CCC(n2cc(C3CCCC3)nn2)CC1 (stereo not drawn)	16.9%
Cc1cc(S(=O)(=O)NC(=O)CCc2cccnc2)c(C)s1	32%
O=C(C1CCOCC1)N1CCC2(CC1)CN(c1ccsc1)C(=O)CO2	74.2%
COc1cn(CC(=O)N2CCN(c3ccc(Cl)cc3)CC2)c(C)cc1=O	28.3%
CCc1nccn1C1CCCN(C(=O)c2cnc3ccccc3n2)C1 (stereo not drawn)	29.2%
O=C(C1CCC1)N1CCC2(COCc3cnc(-c4cccnc4)nc32)C1 (stereo not drawn)	-40.4%
COCCN1CCC(NCc2cc(F)ccc2F)C1 (stereo not drawn)	-14%
CC(C)c1nnc(NC(=O)CCC(=O)NCC2CCCO2)s1 (stereo not drawn)	52.5%

Compound	INHIBITION
COc1ccc(-c2cn[nH]c2)cc1CNC1CCCC1	9.04%
COCCNC(=O)c1cc(COc2cncc(Cl)c2)on1	25.8%
c1ccc(CN2CCC3(CC2)CC(Nc2nccs2)CO3)nc1 (stereo not drawn)	53.2%
Cc1nn(C)c2ncnc(NCC(O)CN3CCCCC3)c12 (stereo not drawn)	7.3%
CNc1c(NCc2ccco2)c(=O)c1=O	33.5%
O=C([C@H]1CN(Cc2ccc(F)cc2)C[C@H]2OCC[C@@H]12)N1CCCO1	24.9%
Cn1c(=O)n(C)c2nc(Cl)c(CC(=O)c3ccc(F)cc3)n2c1=O	48.3%
Cn1cc(CCNC(=O)NCc2nnc3n2CCC3)cn1	59.7%
CC(=O)Cn1ncc(N2CCOCC2)cc1=O	-10.5%
O=C(N1CCOCC1)[C@@]12CCO[C@@H]1CCN(Cc1cccc(F)c1)C2	95.1%
CC(C)NC(=O)CC1COC2(CCN(Cc3ccsc3)CC2)C1 (stereo not drawn)	13.7%
CC(C(=O)O)n1nc(C(F)(F)F)c(Cl)c1C1CC1 (stereo not drawn)	7.3%
Cc1ccc(CN2CC[C@H](O)[C@@H](n3ccc(=O)[nH]c3=O)CC2)cc1	37.6%
CN(C)C(=O)C1CCc2nnc(CNC(=O)c3ccc(Cl)cc3Cl)n21 (stereo not drawn)	27.5%
Cc1cccc(=O)n1CCC(=O)N1CC[C@](C)(O)[C@H](C)C1	51.3%
c1ccc(C2CCN(c3ncnc4c3CCNC4)CC2)cc1	83%
Cc1cnn(CC2CCCCN2C(=O)c2ccccc2-n2cccn2)c1 (stereo not drawn)	38.8%
CCCS(=O)(=O)N1CC(=O)N(Cc2ccccc2OC)CC(O)C1 (stereo not drawn)	41.1%
O=C(Nc1cccc(CNCc2cccs2)c1)C1CCCC1	36.9%
COCc1cncc2c1CCN(C(=O)c1ccc(C#N)cc1)C2	5.89%
COC1CCC[C@@H]2CN(Cc3csc(C)n3)C[C@H]12 (stereo partly drawn)	40.3%
Cc1cc(NC(=O)CN2CCc3cnc(C(C)C)nc3C2)on1	-0.113%
Cn1cc(Cl)cc1C(=O)N1CCC2(CCCN(CC3CCC3)C2=O)C1 (stereo not drawn)	19.5%
CCOCC1c2c(ncn2C(C)C)CCN1C(C)C (stereo not drawn)	10.5%
Cn1cc(-c2ccc(C3CCCCN3Cc3cccnc3)cn2)cn1 (stereo not drawn)	9.05%
